Screening results from PubChem BioAssay.
Compounds with a hit are over-represented: about 12% of the library has one in this group of screens.
G9a inh – qHTS Assay for Inhibitors of Histone Lysine Methyltransferase G9a; AID 504332, 2011; G9a H3K9 monomethylation, AlphaScreen, 2 h; 350,000 tested, 8.8% active; Potency, µM (top dose mostly 102 µM), inactives show at the top dose activity, negative = inhibition, usual class: inhibitors; Histone-lysine N-methyltransferase EHMT2 (Homo sapiens), Q96KQ7; note: % is set by controls: 0 for no effect and ±100 for the full control effect; nearly all actives have a fitted effect of over 75% in size
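AlphaScreen detection with an anti-monomethyl H3K9 antibody quantified product after a 2 h room-temperature reaction containing 500 nM biotinylated H3K9 peptide, 20 µM SAM and 20 nM enzyme, which had been preincubated 15 min with compound.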
PLK1 PBD inh – qHTS for Inhibitors of PLK1-PDB (polo-like kinase 1 - polo-box domain): Primary Screen; Serine/threonine-protein kinase PLK1 (Homo sapiens), P53350; Plk1 PBD binding of FITC phosphopeptide, fluorescence polarization; Potency, µM, inactives show max response, negative = inhibition, most hits filed as inhibitors; 360,000 tested, 2.8% active; note: series mostly up to about 57 µM; % is set by controls: 0 for no effect and ±100 for the full control effect; nearly all actives have a fitted effect of over 65% in size
Target sequence (P53350 whole entry, looked up, the tested form may be a part): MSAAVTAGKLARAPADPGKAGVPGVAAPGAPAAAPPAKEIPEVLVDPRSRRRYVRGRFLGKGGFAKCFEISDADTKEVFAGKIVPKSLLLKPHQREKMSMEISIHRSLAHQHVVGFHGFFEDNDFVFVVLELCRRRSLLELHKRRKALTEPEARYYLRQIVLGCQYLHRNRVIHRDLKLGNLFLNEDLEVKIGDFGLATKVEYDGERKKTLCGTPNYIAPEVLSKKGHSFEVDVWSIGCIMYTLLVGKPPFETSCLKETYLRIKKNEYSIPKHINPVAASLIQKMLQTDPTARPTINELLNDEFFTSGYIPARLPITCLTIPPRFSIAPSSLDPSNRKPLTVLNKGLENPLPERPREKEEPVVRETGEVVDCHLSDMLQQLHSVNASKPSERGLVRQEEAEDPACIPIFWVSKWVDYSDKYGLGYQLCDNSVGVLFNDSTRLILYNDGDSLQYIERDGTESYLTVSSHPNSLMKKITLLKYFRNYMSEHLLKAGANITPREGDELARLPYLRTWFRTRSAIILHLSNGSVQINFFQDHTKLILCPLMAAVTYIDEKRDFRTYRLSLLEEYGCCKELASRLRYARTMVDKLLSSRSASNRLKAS
HP1b chromo inh – HTS for Inhibitors of HP1-beta Chromodomain Interactions with Methylated Histone Tails | Chromobox protein homolog 1 (Homo sapiens), P83916 | AlphaScreen HP1-beta / biotin-H3K9me3 peptide binding | Potency, µM (doses to about 114 µM), inactives show at the highest dose activity change, negative = inhibition, most hits filed as inhibitors | 390,000 tested, 0.56% active | AID 540317, 2011; note: nearly all actives have a fitted effect of over 70% in size
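Compound inhibition of the preformed complex between 50 nM HP1-beta and 50 nM biotinylated H3K9me3 peptide was read by AlphaScreen. Buffer was PBS pH 7.4 with 0.01% Tween-20. Incubations ran 30 min at room temperature, with 10 ug/mL donor/acceptor beads.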
JMJD2A Tudor – qHTS Assay for Inhibitors of JMJD2A-Tudor Domain; Potency, µM (series often up to 114 µM), inactives show at the top dose activity change, negative = inhibition, actives largely listed as inhibitors; 390,000 tested, 4.4% active; AID 504339, 2011; AlphaScreen JMJD2A-Tudor / H3K4me3 peptide binding; Lysine-specific demethylase 4A (Homo sapiens), O75164; note: % is set by controls: 0 for no effect and ±100 for the full control effect; nearly all actives have a fitted effect of over 50% in size
Sfp inh – qHTS Assay for Inhibitors of Bacillus subtilis Sfp phosphopantetheinyl transferase (PPTase); 4'-phosphopantetheinyl transferase ffp (Bacillus subtilis), Q9F4F7; Biochemical Sfp PPTase activity, qHTS; Potency, µM, for the others: largest response in the series, negative = inhibition, most hits filed as inhibitors; 310,000 tested, 3.5% active; AID 1490, 2009;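 note: the enzyme is Sfp with the accession as filed and its product quenches rhodamine fluorescence; 0% = enzyme reaction without inhibitor and -100% = no enzyme wells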
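With Hepes-Na pH 7.6 buffer containing 10 mM MgCl2, Sfp (15 nM) modified BHQ-2-YbbR (12.5 uM) using rhodamine-CoA (5 uM). Two reads 30 minutes apart at 525/598 nm yielded each well's rate.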
BAZ2B inh – qHTS Assay for Inhibitors of BAZ2B; AlphaScreen BAZ2B-H3K14Ac peptide displacement; Potency, µM (highest dose often 114 µM), without a hit: top-dose activity change, negative = inhibition, hits mostly inhibitors; 360,000 tested, 4.4% active; AID 504333, 2011; note: % is set by controls: 0 for no effect and ±100 for the full control effect; nearly all actives have a fitted effect of over 60% in size
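Compounds, titrated to a top concentration of 110 uM, were incubated 30 min at room temperature with preformed BAZ2B/acetyl-K14 H3 peptide complex (50 nM each). Proximity signal was measured by AlphaScreen after 20 min with beads.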
An asterisk follows results filed as active; ? = inconclusive; . = no result shown; [ ] = remark or other dose. Calls come from the whole dose curve; as a rule, active = well fitted curve in the direction sought with a large enough effect; inconclusive = small, poorly fitted or top-dose-only effect, or another doubt; inactive = no such curve, though single readings can be large; an effect the other way counts as inactive or inconclusive. Potency is the fitted concentration of half-maximal effect.

SMILES	G9a inh	PLK1 PBD inh	HP1b chromo inh	JMJD2A Tudor	Sfp inh	BAZ2B inh
C=C(C)[C@@H]1CCC2(C(=O)O)CC[C@]3(C)[C@H](CC[C@@H]4[C@@]5(C)CCC(=O)C(C)(C)[C@@H]5CC[C@]43C)[C@@H]12 (stereo not given in full)	3%	13µM*	13%	-7%	-1%	-1%
O=C(COC(=O)c1nc(Cl)ccc1Cl)NC1CCCCCC1	-15%	-2%	31%	-6%	.	-21%
O=C(CONS(=O)(=O)c1ccc(Cl)cc1)NCCNc1ncc(C(F)(F)F)cc1Cl	56µM*	-24%	28%	-17%	23%	-16%
Cc1ccccc1CNCCCSc1nnnn1C	1%[59 µM]	.	46%	-5%	.	-22%
CCCCN(C)Cc1cc(=O)oc2cc3c(cc12)CCCC3	112%	-4%	86%	40%	-6%	35%
N#CCSC1=Nc2ccccc2C2=NC(CCC(=O)N3CCN(c4ccccc4)CC3)C(=O)N12 (stereo not given)	45µM*	?	28%	-22%	?	?
Cc1cccc(C2NC(=O)c3c(sc4c3CCN(C)C4)N2)c1O (stereo not given)	?	.	6%	-22%	.	-14%
COCCn1c(CCC(=O)O)ccc1-c1cccs1	50µM*	-13%	17%	-15%	-10%	-30%
Cc1ccc(/C([O-])=C(/C(=S)NCCN2CCOCC2)[n+]2ccccc2)cc1[N+](=O)[O-]	-33%[12.7 µM]	-8%	51%	-10%[11.4 µM]	20µM*	-36%
Brc1ccc(OCCN2CCOCC2)cc1	28µM*	-19%	?	0.89µM*	-14%	?
COc1cc(NC(=O)c2ccc(C(=O)c3ccccc3)cc2)cc(OC)c1OC	.	3%	30%	-1%	-1%	0%
COC(=O)c1c(-c2ccc(S(C)(=O)=O)cc2)sc2ccc(OC)cc12	.	21µM*	11%	45µM*	.	.
OC1CCN(Cc2ccc(OCc3ccccc3)cc2)CC1	-10%[0.501 µM]	-14%	13%	-16%	13%	7%
COc1ccc(CNC(=O)C(=O)Nc2ccc(OC)cc2OC)cc1	11%[59 µM]	.	28%	-2%	.	-2%
COc1ccc(OC)c(CN2CCSCC2)c1	11µM*	2%	?	1.8µM*	-1%	?
COc1ccc(Nc2ccccc2N)cc1	16µM*	6%	?	45µM*	-30%	35µM*
O=C(CCN1CCN(Cc2ccccc2)CC1)NNC(=O)c1ccc(Cl)c(Cl)c1	.	-4%	.	.	.	.
CC(=O)c1cccc(OCC(O)CNCCc2ccc(Cl)cc2)c1 (stereo not given)	?	1%	8%	?	-27%	20µM*
Cc1csc(NC(=O)Cc2coc3cc(C)c(C(C)C)cc23)n1	45µM*	-5%	15%	-32%	19%	?
Cc1ccc(S(=O)(=O)Cc2ccc(C(=O)O)o2)cc1	13µM*	19µM*	-68%	45µM*	-3%	50µM*
Cc1cc(OCC(=O)NNC(=S)NCC2CCCO2)cc(C)c1Cl (stereo not given)	?	-22%	3%	?	8%	-24%
CCN(CC)S(=O)(=O)c1cccc(C(=O)OCC(=O)Nc2ccccc2OC(F)F)c1	0%[12.7 µM]	-6%	19%	5%	11%	-3%
O=C(O)CCc1ccc(-c2ccc(Cl)cc2)n1Cc1ccco1	?	-19%	6%	?	-14%	50µM*
COc1ccccc1C(OC(=O)c1cccs1)C(=O)NCc1ccco1 (stereo not given)	45µM*	-17%	19%	-23%	50µM*	?
CCCOC(=O)c1c(NC(=O)CCC(=O)O)sc2c1CCCCC2	50µM*	-14%	3%	-4%	?	-27%
SMILES	G9a inh	PLK1 PBD inh	HP1b chromo inh	JMJD2A Tudor	Sfp inh	BAZ2B inh
Cc1ccc(NC(=O)CN2C(=O)CCn3nc(-c4cccn4C)cc32)cc1	-44%[59 µM]	.	2%[57 µM]	-27%	.	?
COc1cc(OC)cc(-c2c(C#Cc3ccsc3)c3cc(-c4cccc5[nH]cc(C=O)c45)ccc3n2C)c1	.	-13%	12%	-14%	.	.
COc1cccc(C2Nc3ccccc3NC3=C2C(=O)CC(C)(C)C3)c1 (stereo not given)	20%	4%	30%	-4%	21%	5%
O=C(NNS(=O)(=O)c1ccc([N+](=O)[O-])cc1)c1ccc([N+](=O)[O-])cc1	17%[2.33 µM]	-8%	?	1.3µM*	2%	-19%
Cc1cc(C)cc(NC(=O)CSc2nccn2C2CCCC2)c1	?	.	16%	-29%	.	?
CC(=O)Nc1nc2n(n1)C(c1ccc(F)cc1)C=C(c1ccc(Cl)cc1)N2 (stereo not given)	?	.	63%	-6%	.	?
O=C1CSc2ccc(C(=O)Nc3cccc(S(=O)(=O)Nc4ccc(Br)cc4)c3)cc2N1	?	21µM*	-24%	?	35µM*	?
COc1ccc(-n2nc3c(c2NC(=O)C2CC2)CS(=O)C3)cc1 (stereo not given)	-1%	-15%	30%	-5%	9%	2%
Cc1ccc(C2c3c(oc4ccc(Cl)cc4c3=O)C(=O)N2CCCN2CCOCC2)o1 (stereo not given)	?	.	.	.	-29%	-36%
O=C(NCc1ccccc1)N1CCN(c2ccc(Cl)c(Cl)c2)CC1	17%[59 µM]	-7%	19%	-11%	22%	9%
COc1ccc2c(c1)O[C@@H](c1cccc(C(F)(F)F)c1)[C@H](OC(=O)NCc1ccco1)C2=O	.	.	.	.	-4%	.
C=CCOc1c(Cl)cc(C(=S)N2CCCC2)cc1OCC	56%	1%	13%	3%	13%	-12%
CCOC(=O)C1CCN(C(c2ccccc2)c2c(O)cc(C)n(Cc3ccco3)c2=O)CC1 (stereo not given)	-49%[59 µM]	.	40%[57 µM]	-11%	.	-19%
COc1ccc(C(=O)Nc2nnc(Cc3cccs3)s2)cc1OC	27%[0.501 µM]	-3%	31%	-35%	3%	-2%
COc1ccc(-c2ccc(C(=O)NCc3ccc(C(F)(F)F)cc3)c3occc23)c(C)c1	.	-1%	.	.	.	.
NS(=O)(=O)c1ccc(CCNC(=O)C2COc3ccccc3C2)cc1 (stereo not given)	-8%[59 µM]	.	23%[57 µM]	-12%	.	-9%
c1coc(-c2nc3nc4ccccc4nc3n2CC2CCCO2)c1 (stereo not given)	50µM*	-3%	33%	-10%	79µM*	0%
O=C(NCc1cccs1)C1CC(=O)N(Cc2ccccc2)C1 (stereo not given)	.	-14%	3%	-13%	.	.
COc1ccccc1N1CCN(/N=C/c2cccc(OC)c2O)CC1	-3%	1%	8%	?	-8%	?
